By inhibition is commonly meant the relative decrease from the control value, in per cent.

The text below walks through data of PubChem BioAssay.

Values without a mark were called inactive. Calls of active or inactive are those of the source.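 Rule for the calls: active = inhibition at or above 50% relative to wild type and mutant plate controls; inactive = inhibition below 50%.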

A short description of the assay: inhibitors of Chlamydomonas gravitaxis, primary screen, whole organism, Chlamydomonas reinhardtii, WT vs cilia-less mutant, absorbance, 96-well (AID 463189).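 Note: 0% = wild type cc124 cells in DMSO and 100% = ciliumless bld1 mutant cells.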 To be noted: OD600 absorbance, 2 days, at 10 µM, hits give high values.
Turning to `c1ccc(CN2CCC3(CCCc4ccccc43)CC2)cc1`, the inhibition is 89% (active).

`COc1cc(C(=O)OCCCN2CCCN(CCCOC(=O)c3cc(OC)c(OC)c(OC)c3)CC2)cc(OC)c1OC`: the inhibition was 9.83%.

For the compound `COc1cc2c(CCNC(C)=O)c[nH]c2cc1O`, the inhibition is -0.037%.

Take `CN(C)CCCCSC(=N)N`: the inhibition was 0.024%.

Turning to `CCN1CCCC1CNC(=O)c1cc(S(N)(=O)=O)ccc1OC` (stereo unspecified), the inhibition is 2.91%.

For `C[N+](C)(C)CCOC(=O)CCC(=O)OCC[N+](C)(C)C`, the inhibition was -7.41%.

In the case of `NC[C@H](O)c1ccc(O)c(O)c1`, the inhibition was 6.74%.

Regarding `NC(=O)c1ncn([C@@H]2O[C@H](CO)[C@@H](O)[C@H]2O)n1`, the inhibition is 8.25%.

For the compound `C=C(C)C1CC=C(C(=O)O)CC1` (stereo unspecified), the inhibition was 1.75%.

On to `COc1ccccc1CNCCCCCCNCCCCCCCCNCCCCCCNCc1ccccc1OC`, for which the inhibition was 126% (active).

Take `C[C@H](NC(=O)/C(C#N)=C/c1ccc(O)c(O)c1)c1ccccc1`: the inhibition was -0.423%.

Turning to `CC(=O)[C@H]1CCC2C3CC=C4C[C@@H](OS(=O)(=O)O)CC[C@]4(C)C3CC[C@@]21C` (stereo partly specified), the inhibition was 4.69%.

Consider `COc1cc2c(cc1OC)[C@@H](c1ccccc1)CN(C)CC2`, for which the inhibition is 8.36%.

Turning to `Cc1cc(N)c2ccccc2[n+]1CCCCCCCCCCCCCC[n+]1c(C)cc(N)c2ccccc21`, the inhibition was 154% (active).

In the case of `COc1cc(C(O)C(=O)O)ccc1O` (stereo unspecified), the inhibition is 2.56%.

As to `C[C@H]1c2cccc(O)c2C(O)=C2C(=O)[C@]3(O)C(O)=C(C(N)=O)C(=O)[C@@H](N(C)C)[C@@H]3[C@@H](O)[C@@H]21`, the inhibition is 64.7% (active).
